The structures appear in SMILES notation. The whole screen tested about 360,000 compounds, of which about 6,000 (1.7%) were called active. About 8% were inconclusive and are not listed. The call rests on the fitted dose curve; in most records, active means well fitted cell-killing curve with a large enough effect; inconclusive means small, poorly fitted or top-dose-only effect, or effect the other way; inactive means flat fitted curve, though single readings scatter. What follows is part of a selection rich in actives, with near analogues and random picks from the rest. Entries that show only a call come without a potency.
Potency means the concentration at half of the fitted maximal effect.

The nature of this assay: qHTS for induction of synthetic lethality in tumor cells producing 2HG: qHTS for the HT-1080-NT fibrosarcoma cell line.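 Further: NT is the 2HG producing partner of a matched IDH1 knockdown line; nearly all actives have a fitted effect of over 55% in size.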 The following applies: HT-1080-NT fibrosarcoma viability, CellTiter-Glo ATP luminescence, 48 h; series mostly up to 46.1 µM. In short, it runs like this:
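HT-1080-NT; 750 cells/well; 5% FBS RPMI; 48 h compound, 37 degrees C; CellTiter-Glo luminescence; curve fitting and curve-class assignment.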
A general note: In qHTS, concentration-response curves come from the screen itself.
`Clc1ccc(-c2cc(-c3ccccn3)on2)c(Cl)c1`: the Potency result was “inactive”. Under `N#Cc1ccc(-c2nc3c(Cl)cc(C(F)(F)F)cn3c2Cc2ccccc2C(F)(F)F)cc1` stands “inactive”; under `CC(C)(C)CC(=O)Nc1nc(C(N)Cc2ccc(C(F)(F)F)cc2)cs1` (centres undefined), 16.4 µM (active); under `Cc1cc(OCC(=O)Nc2nccs2)c2c(C)c(C)c(=O)oc2c1`, “inactive”. Consider `CCS(=O)(=O)Nc1cccc(-c2cc(-c3ccccc3)c3cc(C)ccc3n2)c1`, for which the Potency is 23.1 µM (active). Under `COC(=O)[C@]12CCCCC=C1N(Cc1cccc3ccccc13)C(=O)[C@H](CC(=O)N1CCOCC1)C2` stands “inactive”; under `COc1ccc(NC(=O)CN2C(=O)NC(C)(c3ccccc3)C2=O)cn1` (centres undefined), “inactive”; under `Cc1cc(C)cc(NS(=O)(=O)Cc2ccccc2)c1`, “inactive”. In the case of `Cc1[nH]n(-c2ccc(Cl)cc2)c(=O)c1/C=N/n1c(C)nc2ccccc2c1=O`, the Potency is 23.1 µM (active). `O=c1[nH]c(N2CCN(Cc3ccc4c(c3)OCO4)CC2)nc2c1CCCC2`: the Potency entry was “inactive”. Under `O=C(Nc1nnc([C@H]2C[C@H](O)[C@@H](CO)O2)s1)c1cccc(Cl)c1` stands “inactive”; under `CC(C)CCOc1ccc(C(=O)Nc2cc(S(=O)(=O)N3CCOCC3)ccc2N2CCOCC2)cc1`, “inactive”.

In the case of `CCCOc1ccc(C(=O)C(CCC(CNCC)C(=O)c2ccc(OCCC)cc2)CNCC)cc1` (centres undefined), the Potency is 16.4 µM (active). Take `CC1(C(=O)O)CCCN(C(=O)/C=C/c2ccccc2)C1` (centres undefined): the Potency entry was “inactive”. As to `CCC(c1nc2ccccc2[nH]1)n1c(=O)c(-c2cccs2)nc2ccccc21` (centres undefined), the Potency result is “inactive”. Next, `CC(C)(C)CC(=O)Nc1nnc(SCC(=O)NCc2cccs2)s1`: “inactive”; `Cc1cc(NC(=O)CSc2nnnn2-c2ccc(F)cc2)no1`: “inactive”; `Cc1ccccc1N(C(=O)CNC(=O)c1cccs1)C(C(=O)NC1CCCC1)c1ccncc1` (centres undefined): “inactive”. Under `Cn1c(=N)n(CC(O)c2ccccc2)c2ccccc21` (centres undefined) stands “inactive”. Under `COc1ccc(NS(=O)(=O)c2ccc(NC(=O)c3ccc(N(C)S(C)(=O)=O)cc3)cc2)cc1` stands 18.4 µM (active); under `Cc1ccc(NC(=S)NCCc2ccc(Cl)cc2)c(C)c1`, “inactive”. On to `COC(=O)[C@]12CCCCC=C1N(Cc1ccc3c(c1)OCO3)C(=O)[C@H](CC(=O)NCc1cccs1)C2`, for which the Potency entry was “inactive”.

With `CCOC(=O)N1CCN(C(c2ccnc3ccccc23)c2nnnn2-c2c(C)cccc2C)CC1` (centres undefined), the Potency result was “inactive”.

In the case of `Cc1ccc2nc(N(CCN(C)C)C(=O)C3=COCCO3)sc2c1`, the Potency entry was “inactive”.

For the compound `FC(F)(F)Oc1ccccc1C(c1nnnn1C1CCCCC1)N1CCN(C/C=C/c2ccccc2)CC1` (centres undefined), the Potency entry was “inactive”. Consider `CC(C)(C)c1ccc(S(=O)(=O)NC(=O)C2(C)CCN2C(=O)CC2CC2)cc1` (centres undefined), for which the Potency result is “inactive”.

Take `COCC1CCCCN1C(=O)c1cc(COc2ccc(C)c(C)c2)on1` (centres undefined): the Potency result is “inactive”.

`COc1ccccc1CNc1nc(Nc2ccccc2Cl)c2sccc2n1`: the Potency entry is “inactive”. Next, `COC(=O)C[C@@H]1C=C[C@@H](NC(=O)c2cccnc2)[C@@H](CO)O1`: “inactive”. Next, `Cc1ccc(OCC(=O)OC(C)CN(C)Cc2ccccc2)cc1` (centres undefined): “inactive”; `Cc1cc(NC(=O)/C=C/C(=O)N(c2ccccc2C)C(C(=O)NC2CCCC2)c2ccc(F)cc2)no1` (centres undefined): 11.2 µM (active); `COc1cc(NC(=O)C2=C(C)OCCS2)c(Cl)cc1C(=O)NCCCN1CCCC(C)C1` (centres undefined): “inactive”. Turning to `CCOC(=O)[C@]12CCCC=C1N(CCC1=CCCCC1)C(=O)[C@H](CC(=O)NCCCOC)C2`, the Potency entry is “inactive”. Under `CCC(C)C(CO)NC(=O)/C=C/[C@H]1O[C@@H](n2cnc3c(NC(=O)c4ccccc4)ncnc32)[C@H](O)[C@@H]1O` (some centres undefined) stands “inactive”; under `O=C(COC(=O)CCc1c[nH]c(=O)[nH]1)Nc1ccccc1Cl`, “inactive”.

On to `NC1=CC(=O)C(=O)c2cccnc21`, for which the Potency was 25.9 µM (active). In the case of `CN1CN(C)c2ccc([N+](=O)[O-])c3cccc1c23`, the Potency entry was “inactive”.

Consider `CCc1nc2ccc(C(=O)Nc3cc(-c4ccccc4)ccc3OC)cn2c1N(CC)CC(=O)N(C)C`, for which the Potency entry is “inactive”.

Consider `Cn1c(=O)c([N+](=O)[O-])c(Oc2ccccc2)c2ccccc21`, for which the Potency is 18.4 µM (active). As to `O=C(Nc1ccc(Cl)cn1)c1ccccc1-c1ccccc1`, the Potency result is “inactive”. For `COC(=O)c1ccc2nc(-c3ccccc3)c(Cc3ccc(OC)cc3C)n2c1`, the Potency result was “inactive”.

As for `COc1cccc(NC(=O)Nc2ccc(F)cc2)c1`, the Potency result was “inactive”. As to `c1cc(-c2ccc3[nH]ccc3c2)n2ccnc2c1`, the Potency result is “inactive”. Under `COc1cc2c(=O)n(C)c3ccccc3c2cc1OC` stands “inactive”. Next, `CCN1CCN(CCNC(=O)c2ccc(/C=C3/Sc4ccccc4N(Cc4cccc(C)c4)C3=O)cc2)CC1`: 23.1 µM (active); `CN(C)C(CNC(=O)Cc1ccc([N+](=O)[O-])cc1)c1ccccc1` (centres undefined): “inactive”. For the compound `Cc1cc([N+](=O)[O-])c(-c2ccc(/C=N/n3cnnc3)o2)cc1Cl`, the Potency was 10 µM (active). Under `CCN1C(=O)[C@@H]2[C@@H]3CN(S(=O)(=O)c4ccccc4C)[C@@H](c4ccc(Cl)cc4)[C@@H]3C(=O)C[C@@H]2C1=O` stands “inactive”.

As for `O=c1[nH]c(CCl)nc2cc(-c3ccc(Cl)cc3)sc12`, the Potency is 16.4 µM (active). As for `CCOC(=O)CSC1=C(C#N)C(c2sccc2C)CC(=O)N1` (centres undefined), the Potency was 2.51 µM (active). Under `CN1OC[C@@H]2CN(C(=O)c3ccc(-c4ccccc4)cc3)[C@H](c3ccc(-c4cccc(F)c4)cc3)C[C@@H]21` stands “inactive”. Next, `O=C(N=C1SC2CS(=O)(=O)CC2N1Cc1ccccc1)c1ccccc1` (centres undefined): “inactive”; `CCOC(=O)C1=C(C)c2ccccc2OC1(C)C(=O)OCC` (centres undefined): “inactive”; `O=C(Cc1ccc([N+](=O)[O-])cc1)NCCS(=O)(=O)N1CCN(c2ccccc2)CC1`: “inactive”. For the compound `COc1ccc2nc(/N=C(\N)NC(=O)Nc3ccccc3)nc(C)c2c1`, the Potency entry is “inactive”. On to `COc1cccc(C(=O)Nc2ccc(N3CCN(C(=O)c4ccco4)CC3)cc2)c1`, for which the Potency was 23.1 µM (active). For the compound `CCc1nc2ccc(C(=O)NCCNC(C)=O)cn2c1N(CC)Cc1cccc(Br)c1`, the Potency result was “inactive”. Next, `COc1ccc(CN2C(=O)C(CC(=O)NC3CCCCC3)CC(C(=O)N3CCOCC3)=C2C)cc1` (centres undefined): “inactive”.

For `COc1ccc(C(C(=O)NC2CCCCC2)N(C(=O)CCl)c2ccccc2Cl)cc1` (centres undefined), the Potency was 18.4 µM (active).

As to `CCCCN(CCCC)CCC(O)c1cc2c(Cl)cc(Cl)cc2c2cc(C(F)(F)F)ccc12` (centres undefined), the Potency was 14.6 µM (active). Take `CCc1nc2c(OCc3ccc(Cl)cc3Cl)cccn2c1N(C)C(=O)C(C)C`: the Potency is 16.4 µM (active). Under `CC1(C)CN(CCc2ccccc2)C(=O)[C@H]1CC(=O)Nc1ccc(Br)cc1` stands “inactive”.

As to `CCc1nc2c(OCCOc3ccccc3)cccn2c1N(C)C(=O)c1ccc(OC)cc1`, the Potency result is “inactive”. Under `COc1cccc(OCCOc2cccc(/C=N/n3cnnc3)c2)c1` stands “inactive”; under `O=C(Nc1ccc(F)cc1)C(CCc1ccccc1)N1CCN(CC(=O)N2CCCC2)CC1` (centres undefined), “inactive”. Regarding `CC(C)(C(=O)NO)c1ccccc1`, the Potency entry was “inactive”.

In the case of `CC1(C)OC(=O)C2=C(C[C@@H](C3CC3)O[C@H]2CCc2cccc(Cl)c2)O1`, the Potency entry is “inactive”. Under `Cc1ccc(S(=O)(=O)N2C[C@H]3C(=O)C[C@@H](c4cccc5ccccc45)N(S(=O)(=O)c4ccc(C)cc4)[C@H]3C[C@H]2c2ccc(Cl)cc2)cc1` stands “inactive”; under `C[C@@H]1CN([C@H](C)CO)C(=O)c2cc(Br)cnc2O[C@@H]1CN(C)Cc1cncnc1`, “inactive”; under `CCCC(O)(CCC)C(=O)NN(C(=O)CCl)c1cccc(C)c1`, 6.51 µM (active). For the compound `COc1ccc(NC(=O)c2c(C)oc3c2CCCC3)cc1`, the Potency result was “inactive”.

Consider `Cc1ccc(S(=O)(=O)NN=C2CC(C)(C)CC(=O)C2(C)C)cc1`, for which the Potency result was “inactive”. Take `O=C(Nc1ccc(Cl)cc1)c1csc([C@@H]2O[C@H](CO)[C@H](O)[C@H](O)[C@H]2O)n1`: the Potency entry is “inactive”.

For the compound `COC(=O)Cn1cc(/C=C/[N+](=O)[O-])c2ccccc21`, the Potency is 18.4 µM (active). Under `CCOC(=O)C1CCCN(C(=O)c2cccc3ccccc23)CC1` (centres undefined) stands “inactive”. `O=C(C(=O)N1CCC(c2ccccc2)CC1)c1ccccc1`: the Potency result is “inactive”. Under `CC1(C(=O)NS(=O)(=O)c2cccc(F)c2)CCN1C(=O)Cc1cc(F)ccc1F` (centres undefined) stands “inactive”; under `O=C(Nc1ccccc1)c1ccccc1OCc1ccccc1`, “inactive”; under `CC1(C(=O)NS(=O)(=O)c2cccc(F)c2)CCN1C(=O)Cc1ccc(Cl)cc1Cl` (centres undefined), “inactive”. As for `CN(C)CCOCCOc1ccc(Cl)c2ccccc12`, the Potency was 18.4 µM (active).

Take `COc1cccc(-c2cc3nc(NCCOc4ccccc4Cl)n(C)c(=O)c3s2)c1`: the Potency result is “inactive”. `O=C(NNS(=O)(=O)c1ccc(F)cc1)c1ccc([N+](=O)[O-])cc1Cl`: the Potency entry is “inactive”.

`CC(C)CNC(=O)C1(C)CCCN1C(=O)CSc1ccccc1` (centres undefined): the Potency result was “inactive”. Take `COCCCNC(=O)c1ccc(-c2c(C)noc2C)c2ccoc12`: the Potency entry is “inactive”.

Turning to `Clc1ccccc1Nc1nc(NCc2cccs2)nc2ccsc12`, the Potency entry is “inactive”. Next, `COc1cccc(C(O)c2nc(-c3ccc(C)c(C)c3)cs2)c1` (centres undefined): “inactive”; `CC1(C(=O)Nc2ccc3c(c2)OCCO3)CCN1C(=O)Cc1cc(F)ccc1F` (centres undefined): “inactive”; `Cc1ccc(-c2nc3c(Cl)cc(C(F)(F)F)cn3c2Cc2cccc(Cl)c2)cc1`: “inactive”. Turning to `O=C(CCCOc1ccc(Cl)cc1Cl)NNC(=O)C1CCC1`, the Potency result was “inactive”. As to `O=C(CCl)N(Cc1cccc([N+](=O)[O-])c1)c1cccc(Cl)c1`, the Potency was 6.51 µM (active). On to `CCOc1cc(/C=N/Nc2cc(C)nc3ccc(C)cc23)ccc1O`, for which the Potency entry is “inactive”. For the compound `O=C(O)CC1=C(Nc2ccccc2)C(=O)N(c2ccccc2)C1c1ccc(Cl)cc1` (centres undefined), the Potency entry is “inactive”. Under `COC(=O)c1ccc2nc(-c3ccc(C)cc3)c(Cc3ccc(OC)cc3C)n2c1` stands “inactive”; under `CC(C)C1CC2=C(C(=O)OC(C)(C)O2)C(c2ccc(F)cc2)O1` (centres undefined), “inactive”. Next, `O=C(OC12CC3CC(CC(C3)C1)C2)c1ccc(NCc2cc(O)ccc2O)cc1`: 14.6 µM (active); `CCOC(=O)c1cc(-c2sc(NC(=O)c3ccccc3)nc2C)n(-c2ccc(Br)cc2)n1`: “inactive”. With `Cc1ccc(S(=O)(=O)N2C[C@H]3n4c(=O)ccc(=O)n4C[C@H](OC(=O)NC4CCCC4)[C@@]3(O)C2)cc1`, the Potency entry was “inactive”.

`Cc1cc(C)c(NC(=O)C[N+](C)(C)CC(O)COc2cccc3ccccc23)c(C)c1` (centres undefined): the Potency was 18.4 µM (active). Under `Nc1c(C(=O)Nc2ccc3c(c2)OCCO3)nnn1Cc1ccccc1` stands “inactive”; under `CCOC(=O)C1(C)CCCN(C(=O)c2cccc(Cl)c2)C1` (centres undefined), “inactive”. Next, `CCCCCNC(=O)C(c1ccc(OC)cc1)n1c(=O)c(-c2ccccc2)nc2ccccc21` (centres undefined): “inactive”. Under `CCc1nc2c(OCCOc3ccc(F)cc3)cccn2c1N(C)C(=O)c1ccccc1F` stands “inactive”.

Take `COc1ccc2c(CC(=O)N3CCc4cc(OC)c(OC)cc4C3)coc2c1`: the Potency result is “inactive”. Turning to `CC1CCN(C(=O)c2ccc(S(=O)(=O)Cc3cc(F)ccc3F)c([N+](=O)[O-])c2)CC1`, the Potency was 11.6 µM (active). Under `COc1cc(/C=N/Nc2nc3ccccc3s2)ccc1O` stands 20.6 µM (active). Under `CN(C)C(=O)COC(=O)c1cccc(S(=O)(=O)N2CC3(C)CC2CC(C)(C)C3)c1` (centres undefined) stands “inactive”; under `Cc1ccc(Cn2c(C)c3cnn(CC(=O)NCCN4CCOCC4)c(=O)c3c2C)cc1`, “inactive”; under `CCOC(=O)C1(C)CCCN(C(=O)c2ccc(N(C)C)cc2)C1` (centres undefined), “inactive”. Under `N#Cc1ccc(-c2ccc3nccn3c2)cc1` stands “inactive”.

Values taken from PubChem BioAssay AID686970 (National Center for Advancing Translational Sciences (NCATS), 2013).
